Bioassay records (PubChem)
SKKanGAS inh: S. pyogenes SKKanGAS growth inhibitors in kanamycin, primary screen, streptokinase expression inhibitor project, SKKanGAS strain, BacTiter-Glo luminescence; 6 h; inhibition, % at 7.5 µM; 300,000 tested, 1.3% active; AID 1662, 2009;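 active = mean replicate score, as percent of positive control median, at least 50; inconclusive = mean below 50 but one replicate at or above 50; inactive = mean and every replicate below 50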;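 note: strain carries kanamycin resistance gene driven by streptokinase promoter and grows in 40 µg/ml kanamycin; loss of luminescence reflects streptokinase promoter inhibition or plain growth inhibition; 0% = median of DMSO wells and 100% = positive control at its reference dose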
PfHsp90 yeast 2: growth inhibition of PfHsp90-expressing yeast, primary screen, antimalarial PfHsp90 inhibitor project, S. cerevisiae, BacTiter-Glo luminescence, single point, set 2. 310,000 tested, 0.32% active. BacTiter-Glo ATP, 48 h; yeast lacking PDR1 and PDR3 efflux regulators. AID 504621, 2011. inhibition, % at 9.4 µM;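 active = every replicate shows inhibition above about 80%, whatever the replicate mean, limit read from the data; inconclusive = mean inhibition reaches the set limit but some replicate falls short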;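 note: 0% = DMSO neutral controls and 100% = 20 µM radicicol positive controls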
Calb FLC: C. albicans growth inhibition with fluconazole, primary screen, CaCi-2 strain, Alamar Blue fluorescence. C. albicans CaCi-2 (fluconazole-resistant clinical isolate) + fluconazole, 48 h. growth inhibition, % (concentration not given with the values). 300,000 tested, 0.57% active;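 active = growth inhibition above about 58% in most replicates, limit read from the data, passing the limit was not always enough; inconclusive = exactly half the replicates above a set limit; inactive = most replicates below a set limit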;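 note: all wells also contain fluconazole at 8 µg/ml as a sub-toxic cotreatment; 0% = median of DMSO wells and 100% = median of geldanamycin control wells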
tim23-1 inh: growth inhibitors of tim23-1 mutant yeast, primary screen, luminescence, uHTS | S. cerevisiae tim23-1 growth, BacTiter-Glo luminescence, 24 h | AID 463212, 2010 | inhibition, % at 20 µM | 330,000 tested, 1.3% active;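 active = growth inhibition of the mutant yeast at or above 50%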;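 note: temperature-sensitive mutant grown at 25 °C; plate controls were DMSO-treated mutant yeast for no effect and medium wells lacking yeast for full effect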
TIM10 inh: growth inhibitors of isogenic TIM10 control yeast, primary screen, counter-screen for tim10-1 yeast inhibitor project, luminescence, uHTS; S. cerevisiae TIM10 strain growth, BacTiter-Glo luminescence, 24 h; 330,000 tested, 1.4% active; inhibition, % at 10 µM;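 active = inhibition of 40% or more at the single tested concentration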;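 note: wild-type TIM10 isogenic control strain grown at permissive 25 °C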
tim10-1 inh: growth inhibitors of tim10-1 mutant yeast, primary screen, luminescence, uHTS. S. cerevisiae tim10-1 ts strain growth, BacTiter-Glo, 24 h. inhibition, % at 20 µM. 330,000 tested, 2.2% active. AID 463190, 2010;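 active = inhibition of at least 40%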;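 note: mutant grown at 25 °C; 0% = DMSO wells with yeast and 100% = wells holding no yeast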
tim10 confirm: growth inhibitors of wild-type TIM10 yeast, confirmation, counter-screen for tim10-1 synthetic lethality project, single concentration, luminescence, S. cerevisiae | shares compounds with TIM10 inh | inhibition, % at 10 µM | AID 463215, 2010 | S. cerevisiae tim10 strain growth, BacTiter-Glo luminescence, 24 h | 4,600 tested, 63% active;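 active = inhibition of yeast growth at or above a set limit in either of two replicates at 10 µM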;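 note: this counterscreen used the strain with wild-type TIM10; 0% = yeast with DMSO and 100% = medium wells lacking yeast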
* marks the source's active call; other numbers are inactive results; ? = inconclusive; . = no result shown; ! = a repeat was not active. Shown are actives, neighbours in structure and some others; about 4.7% of the full set was active somewhere.

SMILES	SKKanGAS inh	PfHsp90 yeast 2	Calb FLC	tim23-1 inh	TIM10 inh	tim10-1 inh	tim10 confirm
Cc1ccc(Cl)cc1N1CCN(C(=O)c2ccc3nc[nH]c3c2)CC1	-2.8	-5.9	40.6	39.7	47.9*	31.1	36.6*
O=C(c1cccs1)N1CCc2c([nH]c3ccccc23)C1c1ccccn1 (stereo not drawn)	6.2	2.5	-1.1	17.5	28.2	27.3	.
CC(=O)Oc1ccc(/C=N/NC(=S)Nc2ccccc2)cc1	-4.3	-13.0	-2.8	48.3	40.9*	21.8	25.8
Fc1cccc(Cn2cc(C(=S)N3CCCCC3)c3ccccc32)c1	10.9	-27.5	-2.3	36.3	47.7*	37.5	29.6
CC(=O)Cc1nsc(NC(=O)c2cccc(F)c2)n1	2.2	.	2.3	27.0	50.1*	27.1	-3.8
O=C(c1ccc([N+](=O)[O-])s1)N1CCN(c2ccc(C(F)(F)F)cn2)CC1	4.3	10.0	8.9	32.3	42.3*	9.6	26.9
Cc1ccc(C(=O)Oc2cc(N)n(S(=O)(=O)c3ccc(C)cc3)n2)cc1	4.6	17.3	0.0	35.0	14.1	37.9	.
c1cc(SC2CCCCC2)cc(-c2nc3cnccn3c2NC2CCCCC2)c1	.	-27.0	.	34.1	16.7	20.4	.
CCCCNc1c(-c2ccc(OC)c(SC(C)CC)c2)nc2ccc(Cl)cn12 (stereo not drawn)	.	18.1	.	28.3	15.6	8.7	.
O=S(=O)(Nc1ccccc1O)c1ccc(Cl)nc1	-4.0	-1.4	-1.4	5.8	0.2	-15.0	.
O=C(c1ccc(OC2CCN(Cc3ccccn3)CC2)cc1)N1CCCCO1	-0.6	-7.8	-14.9	-3.7	-17.9	-9.3	.
CC(C)(C)c1ccc(C(=O)Nc2cccc([N+](=O)[O-])c2)cc1	13.2	-26.3	-3.7	.	.	.	.
COC(=O)C(C)N(C(=O)c1cccc2ccccc12)c1c(C)cccc1C (stereo not drawn)	2.8	-6.2	-3.8	44.4	41.8*	27.2	30.8*
CC(C)(C)c1cc(NC(=O)Nc2ccc(Cl)cc2Cl)no1	6.5	1.0	1.1	26.7	41.7*	34.1	43.0*
CCC(C)(C)n1nnnc1C(c1ccc2ncccc2c1)N1CCCCCC1 (stereo not drawn)	3.4	-18.2	0.7	41.5	42.9*	35.4	-22.0
Cn1cnnc1SCC(=O)NC1CCCC1	10.9	9.5	-3.4	-0.2	-5.2	-2.8	.
COc1ccc(OC)c(NC(=O)CCN2CC(C)CC(C)C2)c1 (stereo not drawn)	0.9	-17.9	-5.4	2.2	-11.5	1.3	.
O=C(O)CCC(=O)/C=C/c1ccccc1	3.2	-4.4	4.7	30.6	-0.5	32.4	.
O=C(Nc1c(F)cccc1F)c1cnc(N2CCN(c3ccccn3)CC2)c2ccccc12	1.1	-13.5	-0.9	30.8	43.2*	34.8	38.2*
C=CCn1c(SCC(=O)NC2CCCCC2)nnc1-c1cccnc1	-6.1	2.1	.	-6.9	3.2	1.2	.
CCN(CC)CCN(C(=O)c1ccc2c(c1)CCCC2)c1nc2c(C)cccc2s1	5.0	4.4	0.2	47.7	40.0*	39.2	12.2
Cc1ccc(NC(=O)CCNS(=O)(=O)c2cccc3nsnc23)cc1F	2.4	11.4	12.6	5.4	3.6	-10.2	.
CCn1c(C)cs/c1=N\C(=S)Nc1ccccc1C	-1.1	4.3	-8.4	47.6	40.7*	34.9	-34.2
COC(=O)C1=C(C)N(c2ccc(C)c(C)c2)/C(=C/c2ccco2)C1=O	1.5	10.2	?	38.3	48.4*	37.5	47.3*
Cc1ccc(N2C(=O)CC(N(O)C3CC(=O)N(c4ccc(C)cc4)C3=O)C2=O)cc1 (stereo not drawn)	-1.3	-6.4	1.1	11.6	4.4	12.0	.
SMILES	SKKanGAS inh	PfHsp90 yeast 2	Calb FLC	tim23-1 inh	TIM10 inh	tim10-1 inh	tim10 confirm
COC(=O)[C@@H](NC(=O)NCCC1=CCCCC1)C(C)C	0.1	1.3	-3.7	6.2	49.1*	10.0	-16.0
O=C(Nc1ccc(OC(F)(F)F)cc1)Nc1cccc([N+](=O)[O-])c1	18.8	17.0	-14.2	36.4	44.5*	29.3	34.2*
CCOC(=O)C1(Cc2cccc(OC)c2)CCCN(CCO)C1 (stereo not drawn)	-4.1	5.5	7.0	-9.4	-9.2	11.1	.
Cc1ccc(Nc2nc(N/N=C/c3c[nH]c4ccccc34)nc(N3CCOCC3)n2)cc1	11.5	-32.1	21.5	30.6	23.5	17.2	.
Cc1ccc(CN2C(=O)C(C)(C)Oc3ccc(C(=O)N4CCCCC4)cc32)cc1	3.5	34.1	-2.4	9.4	45.2*	22.9	3.6
O=C(c1ccc([N+](=O)[O-])o1)N1CCN(Cc2ccccc2)CC1	12.7	-12.3	-2.1	39.9	43.1*	33.2	37.6*
CC(C)CC(=O)NC(=S)Nc1ccc(NC(=O)c2ccco2)cc1	-0.7	30.3	-6.3	39.5	46.5*	15.0	-23.1
CC(C)CC(=O)NC(=S)Nc1cccc(NC(=O)c2ccccc2Cl)c1	-0.3	11.7	18.2	34.3	44.7*	21.8	34.2*
COc1ccc(S(=O)(=O)n2nc(OC(=O)c3ccccc3)cc2N)cc1	1.0	-16.8	4.8	46.5	49.5*	37.2	29.0
COc1ccc(Cc2nc(C)cc(Cl)n2)cc1[N+](=O)[O-]	-1.6	-10.7	-11.3	-8.5	41.9*	-3.6	-4.0
Cc1[nH]c2ccccc2c1/C=N/Nc1nc(Nc2ccc(F)cc2)nc(N2CCOCC2)n1	21.1	-7.5	-12.2	28.5	53.4*	-4.4	34.3*
O=C(CN1CCN(C(=O)c2ccc(-c3nc4ccccc4s3)o2)CC1)Nc1ccc(F)cc1	.	9.2	.	40.2	14.7	-12.1	.
C/C(=N/NC(=O)c1cnccn1)c1ccncc1	-9.3	-26.8	16.4	-13.7	-3.3	-18.2	.
CCOc1ccc(C2=NNC(c3cccnc3)=Nc3ccc(OC)cc32)cc1	-5.4	3.1	7.6	10.8	51.4*	14.1	31.2
COc1ccc(NC(=O)COC(=O)/C=C/C(=O)OCC(=O)Nc2ccc(OC)c(Cl)c2)cc1Cl	-6.5	-2.4	-12.8	-20.4	-20.0	-9.6	.
O=C(c1ccc(Cl)c([N+](=O)[O-])c1)N1CCN(c2ccccn2)CC1	8.0	8.6	0.0	1.0	-31.7	10.5	.
COc1cc(NC(=O)c2cccc(S(=O)(=O)N3CCCCC3)c2)cc(OC)c1OC	.	-4.6	.	-11.7	6.7	-2.2	.
ClC(Cl)c1nnc(-c2ccccc2)c(-c2c[nH]c3ccccc23)n1	11.3	-10.8	0.1	23.1	15.3	24.3	.
